Values joined by “and” are separate entries in the source; they are usually repeats but may differ in a detail not shown here. Identical values can stand only once. Active and inactive are the calls of the source. The calls were made as follows: active = hit-call score of the fitted dose curve at least 0.9, where 1 is the maximum; inactive = score below 0.9.

This is an account of results in PubChem BioAssay (EPA / NIEHS).

E-selectin (Homo sapiens), sequence (P16581 whole entry, looked up): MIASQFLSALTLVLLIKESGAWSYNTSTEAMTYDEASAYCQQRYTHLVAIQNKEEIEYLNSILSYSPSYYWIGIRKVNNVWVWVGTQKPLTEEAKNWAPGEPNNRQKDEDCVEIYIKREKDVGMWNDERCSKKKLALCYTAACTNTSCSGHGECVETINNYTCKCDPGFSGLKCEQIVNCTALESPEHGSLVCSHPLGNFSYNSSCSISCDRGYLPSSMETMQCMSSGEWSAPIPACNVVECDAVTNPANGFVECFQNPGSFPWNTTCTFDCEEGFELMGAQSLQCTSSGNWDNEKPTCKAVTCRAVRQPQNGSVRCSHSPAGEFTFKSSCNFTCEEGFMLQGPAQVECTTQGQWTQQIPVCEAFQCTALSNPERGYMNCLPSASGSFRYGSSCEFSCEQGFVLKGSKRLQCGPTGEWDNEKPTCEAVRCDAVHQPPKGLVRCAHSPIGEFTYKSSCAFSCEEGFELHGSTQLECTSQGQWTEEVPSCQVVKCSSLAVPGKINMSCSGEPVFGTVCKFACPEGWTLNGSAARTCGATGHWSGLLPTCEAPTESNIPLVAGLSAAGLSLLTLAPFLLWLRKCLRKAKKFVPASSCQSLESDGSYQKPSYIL

Read-out in this assay: E-selectin (Homo sapiens) (UniProt P16581)
Nature of the assay: BSK_3C_Eselectin: BioMAP Diversity Plus: 3C Assay for Eselectin Biomarker Activity (AID 2283015). The conditions noted are these: primary human endothelial cells (HUVEC); actives raise or lower the signal. The method, then: BSK_3C is a cell-based, multiplexed-readout assay that uses umbilical vein endothelium, a human vascular primary cell, with measurements taken at 24 hours after chemical dosing in a 96-well plate.BSK_3C_Eselectin is an assay component measured in the BSK_3C assay. It measures E-selectin antibody related to regulation of gene expression using ELISA technology.Data from the assay component BSK_3C_Eselectin was analyzed into 1 assay endpoint. This assay endpoint, BSK_3C_Eselectin, was analyzed with bidirectional fitting relative to DMSO as the negative control and baseline of activity. Using a type of binding reporter, gain or loss-of-signal activity can be used to understand changes in the signaling as they relate to the gene SELE. Furthermore, this assay endpoint can be referred to as a primary readout, because this assay has produced multiple assay endpoints where this one serves a signaling function. To generalize the intended target to other relatable targets, this assay endpoint is annotated to the cell adhesion molecules intended target family, where the subfamily is selectins.
The levels of cell surface (or secreted, indicated by the prefix "s") biomarker endpoints were measured by ELISA. Overt cytotoxicity to cells in confluent adherent cultures (all systems other than the BT system) was assessed by measuring total protein levels using sulforhodamine B (SRB) staining in parallel cultures at the time of biomarker measurements, indicated as SRB endpoints. For proliferation assays for adherent cell types, individual cell types are cultured at sub-confluence and relative cell numbers quantified by SRB staining at time points optimized for each system (48 h: 3C and CASM3C systems; 72 h: BT and HDF3CGF systems; 96 h: SAg system). SRB was performed by staining cells with 0.1% SRB after fixation with 10% TCA and reading wells at 560 nm.Viability and proliferation of PBMC (T cells) was quantified by Alamar Blue reduction for the SAg and BT systems. For PBMC viability (referred to as PBMC Cytotoxicity within the assay endpoint names), cells were plated (75,000/well in a 96-well plate) and then chemical samples added for 1 h before addition of activators, SEB and TSST-1 (20 ng/mL final concentration each). Cells were incubated for 90 h. Then, Alamar Blue (20 uL/well) (Invitrogen, Cat DAL1100) was added for 6 h, and the plates were read with a fluorescence microplate reader at 546/580 nm (excitation/emission). For PBMC proliferation, cells were plated and activated as above but incubated for only 16 h prior to addition of Alamar Blue. Plates were read after 6 h.
One may read the AC50 as the concentration giving half of the maximal activity seen. As to `CC(C)(c1cc(Cl)c(O)c(Cl)c1)c1cc(Cl)c(O)c(Cl)c1`, the AC50 was 12 µM (active). Take `CC(=O)/C=C/c1ccccc1`: the outcome was inactive. With `Cc1ccc(OP(=O)(Oc2ccc(C)cc2)Oc2ccc(C)cc2)cc1` (tested in a mixture with another compound), the outcome was inactive. Same read-out and setting: the same measure for `Clc1ccc(-c2ccccc2)cc1`: “inactive”. For `COC(C)(C)CCC[C@H](C)C/C=C/C(C)=C/C(=O)OC(C)C`, the AC50 was 28.7 µM (active). Regarding `CCCOC(=O)c1ccccc1C(=O)OCCC`, the AC50 is 36.4 µM (active).

For the compound `O=S(=O)(c1ccccc1)c1ccccc1`, the outcome was inactive.

Regarding `O=C1C=CC(=O)C=C1`, the AC50 was 13.4 µM (active) and 8.64 µM (active). In the case of `O=c1c2ccccc2c(=O)c2c1cc(Cl)c1[nH]c3c([nH]c12)c(Cl)cc1c(=O)c2ccccc2c(=O)c13`, the result was inactive.

Consider `O=c1[nH]c(Cl)c(Cl)cc1Cl`, for which the outcome was inactive. Take `N#CCCCCC#N`: the outcome was inactive. As for `CCCC[N+](CCCC)(CCCC)CCCC`, the result was inactive.

With `C=CC(=O)OCC(CC)CCCC` (stereo not drawn), the outcome was inactive. `CCCCCCCCCCCC#N`: the AC50 is 30.2 µM (active). On to `O=[N+]([O-])c1ccc(Cl)cc1`, for which the outcome was inactive. Take `Nc1ccc(-c2ccc(N)c(N)c2)cc1N`: the AC50 was 8.29 µM (active). Turning to `CC(C)COP(=O)(OCC(C)C)OCC(C)C`, the outcome was inactive. Consider `CNC(=O)Oc1cc(C)c(SC)c(C)c1`, for which the AC50 is 20 µM (active). For the compound `O=C(O)CCCc1ccc(N(CCCl)CCCl)cc1`, the AC50 was 20 µM (active). On to `[Cd+2].[Cl-].[Cl-]`, for which the outcome was inactive. Take `CCc1cc(C)cc(CC)c1-c1c(OC(=O)C(C)(C)C)n2n(c1=O)CCOCC2`: the AC50 was 5.7 µM (active).

In the case of `Oc1ccc(C2(c3ccc(O)cc3)c3ccccc3-c3ccccc32)cc1`, the AC50 is 18.1 µM (active) and 23.5 µM (active).

In the case of `CC(C)(C)C(O)C(Oc1ccc(-c2ccccc2)cc1)n1cncn1` (stereo not drawn), the AC50 is 29.9 µM (active). Same read-out and setting: with `CC(C)CCCCCCCOP(=O)(Oc1ccccc1)Oc1ccccc1` the figure was 20 µM (active). As for `CC(C)CCCCCCCOC(=O)c1ccccc1C(=O)OCCCCCCCC(C)C`, the outcome was inactive. Consider `O=[N+]([O-])C=Cc1ccccc1`, for which the AC50 was 6.94 µM (active). Take `c1ccc(Nc2ccc3ccccc3c2)cc1`: the AC50 was 13.8 µM (active).

For the compound `Oc1cc(Cl)ccc1Cl`, the result was inactive. On to `O=P1(NCCCl)OCCCN1CCCl` (stereo not drawn), for which the outcome was inactive. As for `O=C1C(Cl)=C(Cl)C(=O)C(Cl)=C1Cl`, the AC50 was 10.3 µM (active). As for `CC1(C)[C@H](C(=O)O[C@H](C#N)c2cccc(Oc3ccccc3)c2)[C@@H]1C=C(Br)Br`, the outcome was inactive. As for `O=C(CCl)c1ccccc1`, the AC50 is 6.97 µM (active).

As to `CCC(C)c1cc([N+](=O)[O-])cc([N+](=O)[O-])c1OC(=O)C=C(C)C` (stereo not drawn), the concentration at half-maximal activity (AC50) is 14.4 µM (active). Take `COc1ccc(CO)cc1`: the outcome was inactive. With `CC(C)(C)C(=O)CCl`, the AC50 is 20 µM (active). Turning to `O=[N+]([O-])O`, the result was inactive. Same read-out and setting: the same measure for `C=CCN(CC=C)C(=O)C(Cl)Cl`: “inactive”; for `COCC(=O)N(c1c(C)cccc1C)N1CCOC1=O`: “inactive”.
